# Source: PubChem BioAssay
# Sampled rows, rich in hits. Any-hit rate of the full collection: about 18%.
# TDP1 cell noCPT = qHTS for Inhibitors of human tyrosyl-DNA phosphodiesterase 1 (TDP1): qHTS in cells in absence of CPT; DT40 Tdp1-/- hTDP1 cells, no CPT, ATP luminescence, 48 h; Potency, µM (highest dose often 46.2 µM), for inactives: at the top dose activity change, negative = growth inhibition, usual class: inhibitors; actives 15% (n = 420,000); AID 686978, 2013; also: potency is read from the fitted curve at half-maximal effect; nearly all actives have a fitted effect of over 55% in size
#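 Chicken DT40 Tdp1-/- cells complemented with human TDP1, screened without camptothecin (DMSO vehicle only), 400 cells/well. Compounds pin-transferred, cells incubated at 37 °C for at least 48 hr. Growth read as ATP-dependent luminescence (CellTiter-Glo, 30 min at RT).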
# Six1-Eya2 inh = blocks human Six1 binding to Eya2. AlphaScreen GST-Six1/His-Eya2 binding, biochemical; stronger effect = lower value. activity change, % (concentration not given with the values). actives 0.56% (n = 360,000); in the data active = activity change below about -65%; inconclusive = mostly about -30% to -63%
# Target sequence (O00167 whole entry, looked up): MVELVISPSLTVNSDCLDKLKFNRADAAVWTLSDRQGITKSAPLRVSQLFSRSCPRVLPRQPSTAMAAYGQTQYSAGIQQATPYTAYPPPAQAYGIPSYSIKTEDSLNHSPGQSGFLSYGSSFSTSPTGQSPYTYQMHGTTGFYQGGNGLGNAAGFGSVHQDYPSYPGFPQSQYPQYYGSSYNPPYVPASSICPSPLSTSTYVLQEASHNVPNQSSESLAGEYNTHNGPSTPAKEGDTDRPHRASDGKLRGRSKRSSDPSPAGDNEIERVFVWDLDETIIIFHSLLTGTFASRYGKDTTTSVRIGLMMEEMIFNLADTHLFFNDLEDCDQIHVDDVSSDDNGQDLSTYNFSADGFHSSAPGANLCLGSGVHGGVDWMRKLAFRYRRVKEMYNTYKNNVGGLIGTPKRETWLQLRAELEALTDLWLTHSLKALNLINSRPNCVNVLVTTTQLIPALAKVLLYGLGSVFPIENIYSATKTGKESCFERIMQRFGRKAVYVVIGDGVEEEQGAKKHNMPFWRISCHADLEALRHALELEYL
# Target sequence (Q15475 whole entry, looked up): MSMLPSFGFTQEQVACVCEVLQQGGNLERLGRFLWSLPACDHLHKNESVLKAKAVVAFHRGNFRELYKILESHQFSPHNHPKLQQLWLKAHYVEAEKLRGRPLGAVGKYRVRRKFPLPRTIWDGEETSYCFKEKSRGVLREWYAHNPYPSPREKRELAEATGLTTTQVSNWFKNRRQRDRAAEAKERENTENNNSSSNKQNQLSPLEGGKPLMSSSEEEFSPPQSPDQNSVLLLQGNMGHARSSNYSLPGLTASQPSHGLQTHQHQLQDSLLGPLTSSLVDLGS
#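 Six1/Eya2 binding was read as AlphaScreen signal after compounds were pinned into GST-Six1 plus His-tagged Eya2 (5X stock 250/500 nM) in pH 8.0 Tris/NaCl/TCEP buffer, beads added, then incubated 1 h, 37 C, dark.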
# DT40 TDP1 CPT = DT40-hTDP1 cell growth loss with CPT. chicken DT40 Tdp1-/-;hTDP1 cells + 20 nM CPT, ATP luminescence, 48 h. Potency, µM (doses to about 46.2 µM), inactives show at the top dose activity change, negative = growth inhibition, usual class: inhibitors. actives 12% (n = 420,000); also: potency is read from the fitted curve at half-maximal effect; nearly all actives have a fitted effect of over 55% in size
#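 Chicken DT40 Tdp1-/- cells complemented with human TDP1, 400 cells/well, exposed to compounds plus 20 nM camptothecin for at least 48 h at 37 C; viability read as ATP content by CellTiter-Glo luminescence.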
# IL-1B inflam inh = inflammasome signaling inhibition, IL-1 beta readout; THP-1 LPS/ATP IL-1B secretion, AlphaLISA, 16 h; stronger effect = lower value; activity change, % at 57.5 µM; actives 4.7% (n = 360,000); AID 743279; in the data active = activity change below about -50%; inconclusive = mostly about -30% to -49%
#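 Secreted IL-1B measured by AlphaLISA bead assay after 16 h compound exposure of THP-1 cells; compounds (final up to 57.5 uM) added 1 h before LPS (250 ng/mL) and ATP (1.25 mM) stimulation; lower signal means less secretion.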
# CtBP-E1A inh = blocks the CtBP interaction with E1A; AlphaScreen GST-E1A/His-CtBP binding, 1536-well; stronger effect = lower value; activity change, % (no concentration beside the values); actives 0.49% (n = 340,000); in the data active = activity change below about -65%; inconclusive = mostly about -30% to -63%
#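 Protein mix (5X: 125 nM each GST-E1A, His-CtBP) was incubated with pinned compound 2 h at 37 deg C in dark, in 50 mM Tris pH 8.0 buffer with 300 mM NaCl. Glutathione donor and nickel acceptor beads followed; AlphaScreen signal read after 1 h.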
# TDP1 inh = inhibitors of human tyrosyl-DNA phosphodiesterase TDP1. actives 0.28% (n = 350,000). Potency, µM (doses to about 130 µM), for inactives: top-dose activity change, negative = inhibition, actives largely listed as inhibitors. AID 485290. recombinant TDP1, AlphaScreen DNA substrate cleavage. Q9NUW8; also: potency is read from the fitted curve at half-maximal effect; nearly all actives have a fitted effect of over 40% in size
#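 Steps: enzyme plus compound, 15 min RT; add biotin/phosphotyrosine-FITC oligonucleotide (15 nM final), react 5 min; add donor/acceptor beads (10 ug/ml final), 10 min; read AlphaScreen. Tdp1 at 1 nM final.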
# Active calls of the source: *; ? = inconclusive; nt = no result given; [ ] = remark or other dose. Unless noted, calls follow the shape of the dose curve; as a rule, active = well fitted curve in the direction sought with a large enough effect; inconclusive = small, poorly fitted or top-dose-only effect, or another doubt; inactive = no such curve, though single readings can be large; an effect the other way counts as inactive or inconclusive. % is scaled to controls: 0 for no effect and ±100 for the full control effect.
SMILES,TDP1 cell noCPT,Six1-Eya2 inh,DT40 TDP1 CPT,IL-1B inflam inh,CtBP-E1A inh,TDP1 inh
COc1ccc(CNc2ccnc(-c3ccccc3C(F)(F)F)n2)c(OC)c1,?,nt,?,nt,nt,6%[56.1 µM]
Nc1ccn(Cc2cccc(F)c2)n1,-2%,0,-1%,10,nt,6%
CCOC(=O)c1c(C)[nH]c(CCC(=O)Nc2cc(Cl)ccc2OC)c1C,21µM*,nt,18µM*,nt,nt,0%
CCc1ccc(CNC(=O)C2CCCN(c3nnc(C)c4c(C)n(-c5ccc(OC)cc5)nc34)C2)cc1 (stereo not given),3.3µM*,nt,4.6µM*,nt,nt,3%
CCSc1nnc(-c2ccncc2)o1,-2%,3,1%,-21,6,0%
Cc1ccc(C)c(NC(=O)CSc2nnc(CNC(=O)c3ccccc3)n2-c2ccccc2)c1,-22%,nt,10%,nt,nt,3%
Cc1ccc(-n2nc(C)c3c(C)c(CCC(=O)O)c(C)nc32)cc1,5%,-22,9%,51,2,nt
COC(=O)C[C@@H]1C[C@H]2c3cc(NC(=O)C4CCC4)ccc3O[C@H]2[C@@H](CO)O1,-5%,4,-2%,10,2,nt
Cc1cc(Cl)nc(-c2ccccc2)n1,0%,11,-8%,-11,0,2%
COC(=O)C1=NN(C(=O)c2ccccc2)C(C)(O)C1 (stereo not given),23µM*,4,?,1,-1,-12%
COc1ccc(CCNCC(=O)Nc2ccc(C)c(S(=O)(=O)N(C)C)c2)cc1,4.6µM*,-2,-30%,-76*,-3,-14%
O=C(C1=C(O)C(=O)N(CCN2CCOCC2)C1c1ccccc1)c1cccs1 (stereo not given),1%,6,1%,1,-9,nt
COc1cc(/C=C2/CCC/C(=C\c3cc(O)c(OC)c(Cl)c3)C2=O)cc(Cl)c1O,10µM*,-14,10µM*,-107*,7,6%
Cc1ccc(S(=O)(=O)N2CCN(C(=O)c3cc(C4CC4)nc4c3cnn4C(C)C)CC2)cc1,4.1µM*,-9,?,?,nt,-1%
Cc1ccc(Nc2cc(C)nc3c(C)cccc23)cc1,?,-8,?,-88*,-9,2%
Cc1ccc(CNC(=O)c2ccc3c(c2)nc2n3CCOC2)cc1,-15%,nt,-14%,nt,nt,3%
CCNC(=O)Cc1c(OC)ccc2cc(Br)ccc12,-6%,-1,4%,5,nt,4%
C=Cc1ccc(CC2(C)C(=O)Nc3c(Cl)cccc32)cc1 (stereo not given),?,21,0%,23,22,nt
O=C(Cn1cnc([N+](=O)[O-])c1)c1ccc(Cl)cc1,-12%,7,-23%,12,1,-3%
CCOC(=O)N1CCC(Nc2ccc3nnc(-c4ccccc4)n3n2)CC1,?,?,?,-19,?,3%
CCCCN(C)c1c(C)nc2ccc(C(=O)NCc3ccc4c(c3)OCO4)cn12,23µM*,-3,?,-12,0,nt
CC(=O)Nc1cc(-c2cccnc2)cn2c(-c3cccc(C(F)(F)F)c3)cnc12,?,?,18µM*,-12,?,nt
COc1ccc(OC)c(NC(=O)COC(=O)c2ccc(S(=O)(=O)N3CCCCC3)cc2)c1,?,-6,-15%,-2,1,nt
COc1ccc(S(=O)(=O)CCC(=O)N2CCN(c3ccc(C(C)=O)cc3)CC2)cc1,15µM*,-1,?,0,8,-3%
O=C(Nc1nc2ccccc2[nH]1)c1ccc(Br)o1,15µM*,-12,?,15,2,3%
SMILES,TDP1 cell noCPT,Six1-Eya2 inh,DT40 TDP1 CPT,IL-1B inflam inh,CtBP-E1A inh,TDP1 inh
CC(=O)c1ccc(N2CCN(C(=O)c3ccc4[nH]c(C)c(C)c4c3)CC2)cc1,16µM*,?,21µM*,-12,?,6%
Oc1cc2cc(-c3csc(-c4ccc(F)cc4)n3)cc3c2n1CCC3,20µM*,nt,?,nt,nt,nt
C#CCOc1c(Cl)cc(/C=N/NC(N)=S)cc1OCC,10µM*,-11,?,24,-8,3%
Cc1cc(C(=O)CSc2nc(N)cc(N)n2)c(C)n1CC1CCCO1 (stereo not given),?,-4,?,29,-10,1%
CCCN1CNc2c(c(=O)[nH]c(=O)n2CCc2ccc(OC)c(OC)c2)C1,-9%,nt,4%,nt,nt,0%
CCOc1ccc(/C=N/NC(=O)C(O)c2ccccc2)c(O)c1 (stereo not given),?,?,4.1µM*,95,-85*,2%
Cc1onc(-c2c(Cl)cccc2Cl)c1C(=O)NC(=S)Nc1sc2c(c1C(N)=O)CCC(C)C2 (stereo not given),?,8,?,0,-10,1%
CC1CN(c2nc3ccccn3c(=O)c2/C=C(\C#N)C(N)=O)CC(C)O1 (stereo not given),-3%,-7,-2%,-65*,-2,3%
Cc1ccc(NC(=O)c2nc[nH]c2C(=O)Nc2ccc(C)cc2)cc1,7.3µM*,9,10µM*,-2,8,2%
Cc1ccc(C(=O)Nc2ccc(N3CCN(C)CC3)cc2)c(Cl)c1,-8%,2,-10%,?,-10,nt
O=C(CCN1CCN(C(c2ccccc2)c2ccccc2)CC1)N/N=C/c1ccc(O)cc1,?,-26,?,-12,-3,5%
NC(CSC1(c2cccc3ccccc23)c2ccccc2-c2ccccc21)C(=O)O (stereo not given),?,-17,?,17,1,nt
Cc1ccc(C(=O)CC2(O)C(=O)N(Cc3ccccc3)c3ccccc32)c(C)c1 (stereo not given),?,nt,23µM*,nt,nt,nt
Cc1cc(C)c2c(=O)[nH]cnc2n1,0%,7,?,40,2,0%
CCOC(=O)c1cc2c(=O)n3ccccc3nc2n(CCOC)c1=NC(=O)c1cc2ccccc2o1,-2%,nt,-18%,nt,nt,0%
O=C(Nc1nc2n(n1)C(c1ccc(F)cc1)C=C(c1ccccc1)N2)c1ccc(Cl)cc1 (stereo not given),18µM*,nt,?,nt,nt,3%
CCc1ccc(C(=O)C[N+]2(C)CCOCC2)cc1,-8%,nt,-7%,nt,nt,nt
